# A selection: hits, their analogues and other compounds. The true share with any hit is near 2.4%.
# D2 PAM-1: D2 dopamine receptor (human) potentiation. P14416. HEK293 T-REx D2, calcium flux, EC20 dopamine potentiation. potentiation, % at 10 µM. hit rate 0.34% among 340,000;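 active means potentiation over 3 SD above the plate norm, cut at about 30% in these data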; further: 0% is about no effect
# Target sequence (P14416 whole entry, looked up): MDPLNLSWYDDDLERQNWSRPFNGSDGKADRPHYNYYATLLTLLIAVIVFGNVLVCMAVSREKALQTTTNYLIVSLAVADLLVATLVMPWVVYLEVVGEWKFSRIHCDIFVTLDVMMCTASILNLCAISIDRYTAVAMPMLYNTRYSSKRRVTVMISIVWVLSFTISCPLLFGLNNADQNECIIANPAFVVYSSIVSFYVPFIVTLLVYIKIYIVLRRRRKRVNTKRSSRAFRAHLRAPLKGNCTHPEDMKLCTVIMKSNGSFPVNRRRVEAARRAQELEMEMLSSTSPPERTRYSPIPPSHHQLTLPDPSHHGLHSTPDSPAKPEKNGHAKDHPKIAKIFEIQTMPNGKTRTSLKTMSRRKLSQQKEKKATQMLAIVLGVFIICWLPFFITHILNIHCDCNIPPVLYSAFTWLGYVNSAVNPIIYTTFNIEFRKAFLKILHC
#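 Potentiation of an EC20 dopamine calcium response is measured in a force-coupled, tetracycline-inducible Hek293 Trex D2 line. Compound-only kinetic reads over 180 s flag agonists before dopamine addition.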
# D2 antag: D2 dopamine receptor (human) antagonism; HEK293 TREx D2 cells, calcium flux, dopamine EC80; inhibition, % at 10 µM; hit rate 2% among 340,000; AID 485344; in the data active means inhibition above about 30%; inactive means below that, where a call was filed; further: 0% is about no effect
#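 In this primary screen, negative modulation is detected by tracking calcium flux after an EC80 dopamine challenge in inducible HEK293 T-REx D2 cells preexposed to test compound for 180 s.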
# D2 ag-1: human D2 receptor agonism in beta-arrestin assay; AID 624465; hit rate 0.084% among 360,000; P14416; DiscoveRx PathHunter D2 beta-arrestin, luminescence, 90 min; 100% = 57 uM dopamine signal; activation, % (no concentration beside the values); in the data active means activation above about 40%; inconclusive means between about 15% and that limit
#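 DiscoveRx PathHunter D2 beta-arrestin cells (2,100/well) attached overnight, then compound-stimulated 90 min at 37 C in HBSS/10 mM HEPES/0.1% Tween-20 buffer; beta-galactosidase complementation read by luminescence after 1 h at ambient temperature. Dopamine 57 uM final (EC100) as control.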
# D2 PAM-2: potentiates the human D2 dopamine receptor allosterically | potentiation, % (no concentration beside the values) | DiscoveRx D2 beta-arrestin cells, luminescence, 90 min; 100% = 57 uM dopamine signal | hit rate 0.23% among 360,000 | AID 624464 | P14416; in the data active means potentiation above about 50%; inconclusive means mostly about 30% to 49%
#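 PathHunter beta-arrestin assay in DiscoveRx D2 cells. Compounds were added with an EC20 of dopamine (50 nM final) for 90 min at 37 deg C. Luminescence was read 1 h after detection reagent, with 57 uM dopamine as the EC100 control.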
# D2 ag-2: activates the human D2 dopamine receptor; HEK293 T-REx D2 cells, calcium flux agonist mode; activation, % at 2 µM; hit rate 0.53% among 340,000; AID 485358;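 active means activation over 3 SD above normal in the single-dose calcium agonist read, cut at about 30% in these data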; further: 0% is about no effect
#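 Agonism is scored from calcium flux in a force-coupled, inducible HEK293 cell line expressing D2, read kinetically for 180 s after compound addition against dopamine controls.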
# An asterisk follows results filed as active; ? = inconclusive; · = no result shown.
SMILES,D2 PAM-1,D2 antag,D2 ag-1,D2 PAM-2,D2 ag-2
Cc1cc(C)cc(OCC(=O)Nc2nc3c(s2)CC(C(C)(C)C)CC3)c1 (configuration not stated),17,·,·,·,-2
Cc1ccc(-c2c3c(nc4sc(C(N)=O)c(N)c24)CCCC3)o1,-13,-7,0,-5,31*
Cc1cc(Cl)ccc1OCCCC(=O)N1CCN(C)CC1,-12,32*,0,-27,-1
C=CCn1c(SCC(=O)Nc2ccc(C(=O)O)cc2)nc2sc(C)c(C)c2c1=O,3,-2,-2,-2,0
O=C1COc2ccc(C(=O)COC(=O)c3ccc(Cl)cc3[N+](=O)[O-])cc2N1,-1,9,?,52*,0
O=C(C1CC1)N(Cc1ccco1)c1nc(-c2ccccc2)cs1,30*,4,0,2,0
O=C(NCc1ccco1)C1OCCc2ccccc21 (configuration not stated),9,4,-1,0,1
COc1ccc(OC)c(NC(=O)CSc2nncc3ccccc23)c1,0,0,-1,-7,0
COc1ccc(CN(C)CC(O)COC(c2ccc(OC)cc2)c2ccc(OC)cc2)cc1 (configuration not stated),-4,39*,1,-7,1
Cc1c(C(=O)NCc2ccccc2CN2CCCC2)oc2ccc(F)cc12,-26,58*,-1,-3,0
COCCNC(=O)C(c1ccc(C)o1)N(C(=O)C(=O)NC1CCCCC1)c1ccc(F)cc1 (configuration not stated),34*,-6,0,1,-1
COc1cccc(CSc2nc3n(n2)C(CC(C)C)C(C(=O)Nc2ccccc2OC)=C(C)N3)c1 (configuration not stated),·,·,·,·,0
Cc1ccc(-n2ncc(C(=O)N3CCN(C4CCCCC4)CC3)c2C2CCN(C(=O)OC(C)(C)C)CC2)cc1,-7,·,·,·,0
COc1ccc(-n2c(=O)c3c4c(sc3n(Cc3c(F)cccc3Cl)c2=O)CN(C(C)=O)CC4)cc1OC,6,·,·,·,0
O=C(NCCc1ccccc1)C1CC(=O)N(C2CCCC2)C1 (configuration not stated),-3,4,5,-7,0
CCOc1ccc(/C=N/NC(=O)C(OC)c2ccccc2)cc1 (configuration not stated),5,0,1,4,0
COc1ccc(NC(=O)c2cc3c(=O)n4ccccc4nc3n2C)cc1OC,35*,-8,4,2,0
CNC(=S)NC1CC2CCCC(C1)N2Cc1ccccc1OC (configuration not stated),-8,0,1,-17,1
Cc1cc(-n2c(C)nc3ccccc3c2=O)ccc1NC(=O)c1ccc(C)c([N+](=O)[O-])c1,0,·,·,·,-2
C=CCn1c(COc2ccccc2)nnc1SC(C)C(=O)N/N=C/c1cc(Cl)ccc1O (configuration not stated),-4,5,5,58*,-1
CCC(Oc1ccccc1F)C(=O)N1CCC(c2nc3ccccc3s2)CC1 (configuration not stated),12,·,·,·,-2
CCN(CC)CCOC(=O)c1ccc(NC(=O)CCCN2C(=O)/C(=C/c3cccs3)SC2=S)cc1,-26,49*,-2,-43,-1
Cc1ccc(S(=O)(=O)NCC(c2ccc(N(C)C)cc2)N2CCc3ccccc32)cc1C (configuration not stated),-1,·,·,·,1
CCCCn1c(NCCC)nc2c1c(=O)[nH]c(=O)n2C,40*,2,0,2,-1
N/C(=N\OC(=O)c1ccc(Cl)c([N+](=O)[O-])c1)c1ccccc1,-1,-9,12,94*,0
SMILES,D2 PAM-1,D2 antag,D2 ag-1,D2 PAM-2,D2 ag-2
CN(C)S(=O)(=O)c1ccc(Cl)c(NC(=O)CN2CCCC2)c1,-14,36*,-3,-22,0
Cn1c(=O)c(NCCc2ccccc2)c2c3c(cccc31)C(=O)c1ccccc1-2,-11,72*,0,-6,87*
COc1cc(NC(=O)c2cc3cc4ccc(C)cc4nc3o2)cc(OC)c1OC,2,·,·,·,-1
Cc1cc(NC(=O)C2CCN(S(=O)(=O)Cc3ccccc3)CC2)ccc1-n1cnnn1,1,30*,-2,6,1
CN(C)CCNC(=O)c1cccc(NS(=O)(=O)c2ccc(Cl)c(Cl)c2)c1,-8,35*,-4,-30,3
COCCCNCCOc1ccccc1-c1ccccc1,-33,93*,-1,-13,2
Cn1c(CCCOc2ccc(Cl)cc2Cl)nnc1SCC(=O)Nc1nccs1,2,32*,2,0,1
CCCCCCc1cc2cc(S(=O)(=O)c3ccc(F)cc3)c(=O)oc2cc1O,11,16,3,11,23
CC(C)Cn1c(=O)c2sccc2n2c(CCCC(=O)N3CCN(c4ccc(F)cc4)CC3)nnc12,-2,·,·,·,1
CCOC(=O)c1ccc(NC(=O)CN2C(=O)NC3(CCCCCCC3)C2=O)cc1,14,38*,2,1,0
NNC(=O)c1ccc(COCC(F)(F)F)cc1,1,53*,-1,-5,0
CCOc1ccc(NC(=O)CN(C)c2nnnn2-c2ccccc2)cc1OCC,2,35*,-2,-11,1
COc1ccc(CCN2C(=O)c3[nH]nc(-c4ccccc4O)c3C2c2cccc(OC)c2)cc1 (configuration not stated),1,·,·,·,-1
COc1ccc(OC2CCN(C(=O)Nc3ccc(C)cc3)CC2)cc1,-13,50*,-8,-21,1
COc1ccc(C(CCN2CCCC(C)C2)c2c(OC)cc(OC)c3c2OC(=O)CC3c2cc(OC)c(OC)c(OC)c2)cc1 (configuration not stated),-27,52*,2,-23,0
CCCn1c(C)nc2cc(Cl)c(N3CCN(c4nc(-c5ccc(C)cc5)cs4)CC3)cc21,3,40*,-2,-10,0
COc1ccccc1-c1cc(C(=O)NCc2ccc(F)cc2)no1,-13,74*,-2,-23,1
CC(C)(C)NC(=O)C(c1ccncc1)N(Cc1cccs1)C(=O)c1csnn1 (configuration not stated),-6,-3,-1,-4,1
COc1ccccc1/C=N\Nc1cn[nH]c(=O)c1Cl,0,30*,0,-3,-2
CCCCNC1=CC(=O)C(=O)c2ccccc21,9,3,51*,-8,1
CSc1ccccc1C(=O)NCC1CCCO1 (configuration not stated),2,2,0,-3,0
Cc1cccc(C(=O)N2CCc3cc(CNS(=O)(=O)c4ccc(F)c(Cl)c4)ccc32)c1,2,·,·,·,-1
COc1ccc(C2(c3ccc(OC)cc3)NC(=O)N(CC(=O)NCC(C)c3ccccc3)C2=O)cc1 (configuration not stated),-4,68*,-2,3,5
